From PubChem BioAssay (EPA / NIEHS)
Calls of active or inactive are those of the source. How the source made its calls: active means hit-call score of the fitted dose curve at least 0.9, where 1 is the maximum; inactive means score below 0.9.

These molecules were tested against Paired box protein Pax-6 (Homo sapiens) (UniProt P26367) (assay: ATG_Pax6_CIS: Attagene CIS-FACTORIAL HepG2 Assay for human Paired Box 6 (PAX6) (AID 2282956)). Conditions: HepG2 CIS-FACTORIAL PAX6 reporter transcription, RNA readout; actives raise or lower the signal.
Chain of Paired box protein Pax-6 (Homo sapiens) (P26367 whole entry, looked up): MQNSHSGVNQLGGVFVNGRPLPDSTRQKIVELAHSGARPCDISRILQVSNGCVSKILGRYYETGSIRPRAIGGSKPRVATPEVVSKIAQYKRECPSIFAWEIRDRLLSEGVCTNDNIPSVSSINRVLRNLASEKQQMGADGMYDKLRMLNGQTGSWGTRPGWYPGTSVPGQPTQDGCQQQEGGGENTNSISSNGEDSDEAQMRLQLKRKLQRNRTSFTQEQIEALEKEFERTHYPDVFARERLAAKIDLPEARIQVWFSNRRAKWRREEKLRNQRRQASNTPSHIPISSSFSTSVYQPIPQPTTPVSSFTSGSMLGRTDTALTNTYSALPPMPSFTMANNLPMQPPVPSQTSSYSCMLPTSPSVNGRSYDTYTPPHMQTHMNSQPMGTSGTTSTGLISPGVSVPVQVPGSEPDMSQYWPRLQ
Experimental: ATG_CIS is a cell-based, multiplexed-readout assay that uses HepG2, a human liver cell line, with measurements taken at 24 hours after chemical dosing in a 24-well plate.ATG_Pax6_CIS is one of 52 assay component(s) measured or calculated from the ATG_CIS assay. It is designed to make measurements of mRNA induction, a form of inducible reporter, as detected with fluorescence intensity signals by Reverse transcription polymerase chain reaction (RT-PCR) and Capillary electrophoresis technology.Data from the assay component ATG_Pax6_CIS was analyzed into 1 assay endpoint. This assay endpoint, ATG_Pax6_CIS, was analyzed with bidirectional fitting relative to DMSO as the negative control and baseline of activity. Using a type of inducible reporter, measures of mRNA for gain or loss-of-signal activity can be used to understand the reporter gene at the transcription factor-level as they relate to the gene PAX6. Furthermore, this assay endpoint can be referred to as a primary readout, because this assay has produced multiple assay endpoints where this one serves a reporter gene function. To generalize the intended target to other relatable targets, this assay endpoint is annotated to the dna binding intended target family, where the subfamily is paired box protein.
Human liver HepG2 cells are transiently transfected with multiple reporter transcription units (MRTUs) in 6-well plates using FuGene 6 reagent (Roche; 3 ml FuGene/1 mg DNA). The MRTU constructs are regulated by a cis-regulating element (promoter). […] A major difference between the CIS and TRANS system is that in CIS activities of endogenous TFs are measured, whereas the TRANS assay evaluates changes in activities of exogenous, chimeric NR-Gal4 proteins. […] At the end of 24 hour incubation, total RNA was isolated using TriZol reagent (Invitrogen). The isolated RNA is then reverse-transcribed using oligo(dT) primer and Mo-MLV reverse transcriptase (Invitrogen) with DNAse I (Ambion) treatment for 30 min. The one-tenth of the produced cDNA was amplified by PCR using Taq DNA polymerase (Invitrogen) and two reporter sequence-specific primers. The PCR products were fluorescently labeled by primer extension with 6-arboxyfluorescein (6-FAM) 5'-labeled reporter sequence-specific primer (2 min at 95 C, 20 s at 68 C and 10 min at 72 C) and these products were digested with 5U of HpaI (New England Biolabs) for 2h at 37 C. The fragments were purified using Qiaquick PCR columns (Qiagen), analyzed on an ABI 3130xL genetic analyzer (Applied Biosystems) with peak positions identified by using a set of X-rhodamine (ROX)-labeled MapMarker1000 molecular weight standards (BioVentures). The raw capillary electrophoresis data was processed using Attagraph software (Attagene).
O=C1OCc2ccccc21 was tested, and the outcome was “inactive”. CC(=O)OC/C=C(C)/C=C/C=C(C)/C=C/C1=C(C)CCCC1(C)C was tested, and the AC50 was 72.2 µM (active). With O=S(=O)(O)CCCN1CCOCC1 the outcome was “inactive”. In the case of CCCCCCCOC(C)=O, the outcome is reported as “inactive”. With c1coc(CNc2ncnc3nc[nH]c23)c1 the outcome was “inactive”. With O=S1(=O)CC=CC1 the outcome was “inactive”. With CCO[Si](CCC#N)(OCC)OCC the outcome was “inactive”. In the case of Cc1cc(O)c2c(c1)C(=O)c1cc(O)cc(O)c1C2=O, the outcome is reported as “inactive”. In the case of C[C@H](CCC(=O)O)[C@H]1CC[C@H]2[C@@H]3CC[C@@H]4C[C@H](O)CC[C@]4(C)[C@H]3CC[C@]12C, the AC50 is reported as 27.5 µM (active). In the case of CC(C)Cc1ccccc1, the outcome is reported as “inactive”. With CC(C)C(=O)c1ccccc1 the outcome was “inactive”. With CCCCCCCC1CCCC1=O (stereo not given) the outcome was “inactive”. In the case of CCCCCCCCSCc1cc(C)c(O)c(CSCCCCCCCC)c1, the outcome is reported as “inactive”. O=C(O)c1ccco1 was tested, and the outcome was “inactive”. For CCCCCCCCCO, the outcome was “inactive”. In the case of CC(C)(CO)CO, the outcome is reported as “inactive”. With CC(C)N1C(=O)c2ccccc2C1=O the outcome was “inactive”. In the case of C=C(C)C(=O)OCCN(C)C, the outcome is reported as “inactive”. With C=CCCCCCCCCC(=O)OCC the outcome was “inactive”. For CCCCCCOc1ccc(O)cc1, the AC50 was 33.4 µM (active). With CC12CCC(C1)C(C)(C)C2O (stereo not given) the outcome was “inactive”. For CCCCCCCCOS(=O)(=O)O, the outcome was “inactive”. In the case of CC(CO)(CO)[N+](=O)[O-], the outcome is reported as “inactive”. In the case of COc1ccc(OC)cc1, the outcome is reported as “inactive”. With CC(C)(O)CCc1ccccc1 the outcome was “inactive”. CCOC(=O)COC(=O)c1ccccc1C(=O)OCC was tested, and the outcome was “inactive”. For CCCCCCCCOC(C)=O, the outcome was “inactive”. With NCCN1CCNCC1 the outcome was “inactive”. With CCC(C)(C)C1CCC(=O)CC1 the outcome was “inactive”. With CCCCCCC(C)O (stereo not given) the outcome was “inactive”. For CCC(C)(CCCC(C)C)OC(C)=O (stereo not given), the outcome was “inactive”. CC(C)(C)c1cccc(O)c1 was tested, and the outcome was “inactive”. In the case of CC1=CC[C@@H](C(C)(C)O)CC1, the outcome is reported as “inactive”. In the case of C=COCC1CCC(COC=C)CC1 (stereo not given), the outcome is reported as “inactive”. In the case of O=C1CCC(=O)N1, the outcome is reported as “inactive”. O=C(C=Cc1ccccc1)OCCCc1ccccc1 was tested, and the outcome was “inactive”. For CC(=O)OCC=C(C)CCC=C(C)CCC=C(C)C, the AC50 was 63.8 µM (active). In the case of C[C@]12CC[C@@H]3c4ccc(O)cc4CC[C@H]3[C@@H]1CC[C@@H]2O, the outcome is reported as “inactive”. For CCCCOC(=O)C(C)OC(=O)CCC (stereo not given), the outcome was “inactive”. With O=C(O)c1ccc(C(=O)O)c(C(=O)O)c1 the outcome was “inactive”.
